Results on 40 molecules are retold here after PubChem BioAssay (NCI).

Compounds without any hit were thinned out: in the full panel of roughly 83,000, 20% have a hit.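 Single-concentration screen, 48 h exposure, 96-well plates. Endpoint: percent growth. Below 10 = active.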 Calls of active or inactive are those of the source.

The subject of the assay is LOX IMVI melanoma. As to the kind of experiment: NCI-60 one-dose screen, 48 h (100 = growth as untreated, 0 = no growth, -100 = all killed). The following applies: 10 µM unless noted. The procedure: Growth inhibition of the LOX IMVI human tumor cell line is measured as a screen for anti-cancer activity. Cells are grown in 96 well plates and exposed to the test compound for 48 hours. Compounds are tested at a single concentration, which is 10^-5 M for most compounds. The reported endpoint is percent growth (GI% or GIPRCNT), where numbers from 0 - 100% represent growth inhibition, and numbers from -100% - 0 represent cell death. For example, a value of 40 represents 60% growth inhibition. A value of 0 means no net growth occurred over the course of the experiment. A value of -40 indicates 40% of cells at the beginning of the experiment died by the end of the experiment. A value of -100 means all cells are dead at the end of the experiment.
NCI-60 Human Tumor Cell Lines Screen was performed using the standard one-dose NCI protocol, which is described in more detail at https://dtp.cancer.gov/discovery_development/nci-60/default.htm.
Compounds with GIPRCNT values below 10 were considered active. Activity score was based on GIPRCNT using the following formula: […]
Score is 0 for GIPRCNT values of 100 or above, 50 for GIPRCNT values of 0, and 100 for GIPRCNT values of -100.
`O=C1[C@@H]2Cc3c([nH]c4ccccc34)[C@@H](c3ccc(Cl)cc3)N2C(=O)CN1C1CCN(Cc2c(F)cccc2F)CC1`: the growth was 21.3% (inactive).

`CC(Nc1ncnc2ccc(-c3cnc4cnccn34)cc12)c1ccccc1` (stereo not given): the growth was 58.1% (inactive). Then `CCC1=Cc2c(OC)cccc2OC12C=Cc1c(OC)cccc1O2` (stereo not given), with 28.4% (inactive); and `COC(=O)c1cccc(NC2=C(Cl)C(=O)C(C)=C(C)C2=O)c1`, with 69% (inactive). For `COc1cc(-c2nc(-c3ccccc3)[nH]c2-c2ccnc(NCCCNS(=O)(=O)c3cccc(F)c3)n2)ccc1F`, the growth is 86.2% (inactive). Then `COc1ccc2[nH]cc(-c3nn4cc(-c5ccncc5)nc4s3)c2c1`, with 57.8% (inactive); and `O=C1CSC(c2cn(-c3ccccc3)nc2-c2ccc(Cl)cc2)N1c1ccccc1` (stereo not given), with 100% (inactive); and `C[C@]12CC[C@H]3[C@@H](CC=C4C[C@@H](O)CC[C@@]43C)[C@@H]1CC[C@@H]2[C@](C)(O)CCc1cccnc1`, with 75.9% (inactive).

With `O=S(=O)(NCCCNc1nccc(-c2[nH]c(-c3ccccc3)nc2-c2ccc(F)c(O)c2)n1)c1ccc(C(F)(F)F)cc1`, the growth was 46.3% (inactive). With `Cc1csc(/N=C(N)/N=C(\N)c2cccnc2)n1`, the growth is 74.7% (inactive). As to `O=C(CCCCCCN1CC(=O)N2[C@@H](C3CC3)c3[nH]c4ccccc4c3C[C@H]2C1=O)NO`, the growth is 33.2% (inactive). Regarding `CNC(=O)c1cc(-n2ccc3cc(NC(=O)Nc4ccc(N5CCN(C)CC5)c(C(F)(F)F)c4)ccc32)ccn1`, the growth is -72.8% (active). Then `CCN(CC)c1ccc(/C=N/NC(=O)c2ccc(S(N)(=O)=O)cc2)cc1`, with 0.095% (active); and `CCS(=O)(=O)Nc1ccc(C(=O)CC2(O)C(=O)Nc3ccccc32)cc1` (stereo not given), with 94.6% (inactive). Regarding `CCCCCCOC(=O)c1cc(-c2ccc(F)cc2)nc2ccccc12`, the growth is 91.3% (inactive).

Turning to `C#C[C@]1(O)CC[C@H]2[C@@H]3CC=C4c5sc(Nc6cc(Cl)ccc6OC)nc5CC[C@]4(C)[C@H]3CC[C@@]21C`, the growth was -71.7% (active). Consider `O=S(=O)(Oc1ccc(-c2cn3ccoc3n2)cc1)C1CCCCC1`, for which the growth is 100% (inactive). Consider `Cc1ccc(S(=O)(=O)NCCCNc2nccc(-c3[nH]c(-c4ccccc4)nc3-c3ccc(F)c(O)c3)n2)cc1`, for which the growth is 73.8% (inactive). Then `O=C(/C=C/c1ccc(F)cc1)Nc1cccc2cccnc12`, with 121% (inactive); and `COc1cc(OC)cc(-c2cc(-c3c[nH]c4ccccc34)nc(-c3c[nH]c4ccccc34)c2C#N)c1`, with 82.7% (inactive); and `CCCCN1C(=O)/C(=c2\sc3n(c2=O)C2C(NN=3)N(CC)C(=O)N2CC)c2cccc(C)c21` (stereo not given), with 42.4% (inactive). For `CS(=O)(=O)c1ccc(/C(=N/N=C(N)N)c2ccc(F)cc2)cc1`, the growth was 54.4% (inactive). As for `COc1ccc(C2CC(c3cccc(OCCCCOc4cccc(C5=NN(C(C)=O)C(c6ccc(OC)cc6)C5)c4)c3)=NN2C(C)=O)cc1` (stereo not given), the growth is 62.2% (inactive). For the molecule `O=C(CCCCCCNC(=O)C(O)(O)C(F)(F)F)Nc1ccc(-c2ccccc2)cc1`, the growth was -77.4% (active). As to `O=C(N/N=C\c1ccc([N+](=O)[O-])cc1)c1ccc2nc(-c3ccc(Br)cc3)[nH]c2c1`, the growth was -52.9% (active). The figure for `Cc1ncn(-c2ccc(/C=N/Nc3ccnc4cc(Cl)ccc34)cc2)c1C` is -88.9% (active); for `CC(C)(C)OC(=O)Nc1ccc(-c2cccc(Oc3ccc4nnc(Cl)n4n3)c2)cc1` it is 82.9% (inactive); for `O=C(/C=C/c1cccc(C(F)(F)F)c1)Nc1cccc(C(F)(F)F)c1` it is 28.4% (inactive).

For the molecule `COc1ccc2c(c1)c(-c1nn3cc(-c4ccncc4)nc3s1)cn2C`, the growth is 65.9% (inactive). The figure for `CN1c2ccccc2Sc2cc(/C=N/Nc3ccnc4cc(Cl)ccc34)ccc21` is 47.7% (inactive); for `CCCCCCCCCCCC(=O)NC(C)(C)C(=O)N1CCCC1C(=O)NC(C)(C)C(=O)NC(C)(C)C(=O)N1CCCC1C(=O)NC(C)(C)C(=O)NC(C)(C)C(=O)N1CCCC1C(=O)NC(C)C(=O)NCCC(=O)NC(C)C(=O)NC(C)(C)C(=O)NC(C)(C)C(=O)NC(C)(C)C(=O)NCCC(=O)NC(C)(C)C(=O)NC(C)(C)C(=O)NC(C)(C)C(=O)NC(C)C(=O)NCCC(=O)O` (stereo not given) it is -92.4% (active); for `Cc1cc2nc3c4cc(C#N)ccc4n(CCN(C)C)c3nc2cc1C` it is -55.5% (active). In the case of `N#Cc1cccc(-c2cc(-c3ccc4c(c3)OCCO4)[nH]n2)c1`, the growth is 46% (inactive). Then `CN1CCN(Cc2ccc(NC(=O)c3cncc(C#Cc4cnc5ccc(O[C@@H]6CCOC6)nn45)c3)cc2C(F)(F)F)CC1`, with -96.9% (active); and `C#CCOc1ccccc1C(OC(=O)c1ccccc1)C(=O)NC(C)(C)C(C)(C)C` (stereo not given), with 91.6% (inactive). Then `O=c1c2cc(-c3ccc(F)cc3F)ccc2n(Nc2ccccc2)c(=O)n1-c1cccc(C(F)(F)F)c1`, with -4.69% (active). On to `CCN(CC)c1ccc(/C=N/NC(=O)c2ccc(S(N)(=O)=O)cc2)c(O)c1`, for which the growth was 0.484% (active). The figure for `O=C(CSc1nc2ccccc2c(=O)n1-c1ccccc1)Nc1ccc(S(=O)(=O)Nc2nccs2)cc1` is 36.5% (inactive); for `CCOC(=O)c1cnc2c(-c3ccc(Cl)c(Cl)c3)cnn2c1` it is 79% (inactive); for `Cn1c(SCC(=O)c2ccc(Br)cc2)nc2ccccc2c1=O` it is 95.9% (inactive).
